These results are taken from ChEMBL document CHEMBL3433997, “St. Jude Leishmania screening dataset” (2016).

What is called inhibition is the drop in the measured response relative to a control, in per cent.

The target in the assay is Glucose transporter (Leishmania mexicana) (UniProt O61059). In words: ST_JUDE_LEISH: Cytotoxicity at 2uM final concentration against transgenic Leishmania Mexicana promastigotes LmGT2 that are glucose transport deficient and complemented with the L. Mexicana glucose transporter 2. Activity is measured by DNA content using SYBR green in vitro. Format: functional.
As to `O=C(Cc1ccc(NC(=O)c2ccc(O)c(-c3ccc(Cl)c(Cl)c3)c2)cc1)NCCc1ccc(Cl)c(Cl)c1`, the inhibition was -0.6%.
As to `Cc1ccc2c(-c3ccc([N+](=O)[O-])o3)cc(C)nc2c1`, the inhibition was 7.05%.
In the case of `CCCCN(C(=O)c1ccccc1C)c1nnc(-c2ccccc2C)s1` it was -0.2%; in that of `COc1ccc(-c2cccc(NC(=O)c3cccc(Cl)c3)c2)cc1CN1CCCC1`, -1.22%; in that of `Cc1cccc2nc(-c3ccc(-c4ccc(NC(=O)CN5CCN(C)CC5)cc4)cc3)[nH]c12`, 4.7%.
For `CCOC(=O)c1cc(C(=O)NCCCCN2CCC(c3ccc4c(c3OC)CCCC4)CC2)ccc1-c1ccc(C(F)(F)F)cc1` the value was 1.36%; for `CN(c1ccccc1)S(=O)(=O)c1cccc(NC(=O)c2ccc(-n3ccnc3)c([N+](=O)[O-])c2)c1`, 0.73%; for `Cc1ccnc(NC(c2cccc(Cl)c2Cl)c2ccc3cccnc3c2O)c1` (stereo unspecified), -0.63%.
For `COc1ccccc1CNc1ccnc(NCCc2cccc(C(F)(F)F)c2)n1` the value was 2.54%; for `Cc1ccc2c(c1)c(-c1ccccc1)c(-c1ccccc1)n2CC(O)CN1CCN(CC=Cc2ccccc2)CC1` (stereo unspecified), 0.7%; for `OC(CNCc1ccccc1OCc1ccccc1)c1cc(C(F)(F)F)cc(C(F)(F)F)c1` (stereo unspecified), 4.23%.
Consider `COc1ccc(CN(C)CCCOc2ccc(NC(=O)C=Cc3ccc(C(C)(C)C)cc3)cc2)cc1OC`, for which the inhibition was determined as 9.75%.
In the case of `CCc1c[nH]c2c(N3CCCC3=O)cc(C(=O)N[C@@H](Cc3ccccc3)[C@H](O)CNC3CCCCC3)cc12` it was 9.77%.
In the case of `O=C(Nc1ccc(-c2csc(-c3nc4ccccc4[nH]3)c2)cc1)Nc1ccsc1` it was 0.44%; in that of `CNC(=O)c1cnc(Nc2ccc(N3CCN(C)CC3)c(C)c2)nc1NC`, 3.79%; in that of `CC(=O)Nc1ccc(C(=O)NC2CCN(c3ccnc4cc(Cl)ccc34)C2)cc1` (stereo unspecified), 1.4%.
As to `CCCCCCCNC(=O)NCC1CCCN(CCCCCNC(=O)/C=C/c2ccc(Cl)c(Cl)c2)C1` (stereo unspecified), the inhibition came out at 2.15%.
For `N#Cc1cccc(-c2nc(NCc3cccc(C(F)(F)F)c3)nn2-c2cccc(C(F)(F)F)c2)c1` the value was -0.56%; for `CC(=O)Nc1ccc(C(=O)Nc2cccc(-c3csc(-c4nc5ccccc5[nH]4)c3)c2)cn1`, -0.51%.
As to `CCCCN(C(=O)c1ccccc1Cl)c1nnc(-c2ccccc2C)s1`, the inhibition worked out at 0.03%.
For `Cc1ccc(NC(=O)c2cccc(CN3CCCN(Cc4cccc(O)c4)CC3)c2)cc1F` the value was 1.34%.
For `COC(=O)Nc1ccc(-c2ccc(C(=O)NC3CCN(C[C@H](O)c4ccnc5ccc(OC)cc45)CC3)cc2)c(C)c1` the value was -1.03%; for `COc1ccc(CCNCCCCCNCCCc2ccc(Cl)cc2)cc1OC`, 0.25%; for `CCOc1cc(C(=O)Nc2ccccc2N2CCN(S(C)(=O)=O)CC2)cc(OCC)c1OCC`, 3.43%.
Regarding `COc1cc2nc(NCCCO)nc(Nc3ccc(Oc4ccccc4)cc3)c2cc1OC`, the inhibition was found to be 4.69%.
With `N=C(Nc1cccc(Cc2ccccc2)n1)Nc1ncccn1`, the inhibition is 1.88%.
